Data taken from PubChem BioAssay (NCATS).
“And” between values parts separate entries of the source, which are not always exact repeats. Identical values can stand only once. Records with an inconclusive call do not appear. A number with no mark means an inactive call. The source made the active and inactive calls. Calls come from the whole dose curve; as a rule, active = well fitted curve in the direction sought with a large enough effect; inconclusive = small, poorly fitted or top-dose-only effect, or another doubt; inactive = no such curve, though single readings can be large; an effect the other way counts as inactive or inconclusive.

Assay: Quantitative highthroughput screen to assess conditional lethalithy of SEM cells grown in RPMI1640 with dialyzed fetal bovine serum (RPMI+ds) (AID 1963884); note: nearly all actives have a fitted effect of over 35% in size;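 for viability: 100% = DMSO control wells and 0% = empty wells without cells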
Conditions: SEM B-ALL cells, RPMI+dialyzed FBS, CellTiter-Glo viability, 48 h; series mostly up to 45.8 µM
Procedure, shortened: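 Each medium arm—HPLM with 10% dialyzed FBS, or RPMI1640 with 5 mM glucose and 10% untreated or dialyzed FBS—was screened against an 11-point, 3-fold compound titration for 48 h at 37 °C, with CellTiter-Glo luminescence as endpoint.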
Potency is the fitted concentration of half-maximal effect.

Row | SMILES | Potency
1 | CN(C[C@@H]1COCCO1)S(=O)(=O)Nc1ccc2ccc3ncc(-c4cnn(C)c4)cc3c(=O)c2c1 | 0.662 µM (active)
2 | Cc1ccc2nc(NC(=O)CSc3nc4c(c(=O)n3-c3ccccc3)SCC4)sc2c1 | 20.9 µM (active)
3 | Cc1nc(N)sc1-c1ccnc(Nc2ccc(N3CCOCC3)cc2)n1 | 2.09 µM (active)
4 | Nc1ncnc2c1nc(Cl)n2[C@@H]1O[C@H](CO)[C@@H](O)[C@@H]1O | 8.33 µM (active)
5 | CCc1nc(C(N)=O)c(Nc2ccc(N3CCC(N4CCN(C)CC4)CC3)c(OC)c2)nc1NC1CCOCC1 | 0.209 µM (active)
6 | NC(=O)Nc1sc(-c2ccc(F)cc2)cc1C(N)=O | 14.8 µM (active)
7 | Cn1c(=O)c(F)c(Nc2ccc(I)cc2F)c2c(=O)n(C[C@@H](O)CO)cnc21 | 2.09 µM (active)
8 | CN1CCCC(n2nc(Cc3ccc(Cl)cc3)c3ccccc3c2=O)CC1 (stereo not given) | inactive

Assay: Cellular viability qHTS for adrenocortical cancer (ACC) cell line SW-13 (AID 1963989); note: nearly all actives have a fitted effect of over 65% in size;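 for activity (max response): cells grown in serum-free medium with ITS supplement; % is set by controls: 0 for no effect and ±100 for the full control effect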
Conditions: SW-13 ACC cells viability, CellTiter-Glo, 48 h; activity (max response): hits give low values
Procedure, shortened: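 IC50 and maximal-response values come from four-parameter logistic fits of titration data. SW-13 cells in serum-free medium received compounds (up to 46 uM final) for 48 h before CellTiter-Glo luminescence.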

Row | SMILES | activity (max response) | Potency
9 | NCCCC[C@H](N[C@@H](CCc1ccccc1)C(=O)O)C(=O)N1CCC[C@H]1C(=O)O | 4.67% | 
10 | C[C@H]1CNC(=O)c2cnn3ccc(nc23)N[C@H](C)c2cc(F)ccc2O1 |  | 8.91 µM (active)
11 | C[C@]12C=CC(=O)C=C1CC[C@H]1[C@@H]3C[C@@H](O)[C@](O)(C(=O)CO)[C@@]3(C)C[C@H](O)[C@@]12F | 4.79% | 
12 | NNc1nnc(NN)c2ccccc12 | -8.18% | 
13 | C/C=C/C[C@@H](C)C(=O)[C@H]1C(=O)N[C@@H](C(C)C)C(=O)N(C)CC(=O)N(C)[C@@H](CC(C)C)C(=O)N[C@@H](C(C)C)C(=O)N(C)[C@@H](CC(C)C)C(=O)N[C@@H](C)C(=O)N[C@H](C)C(=O)N(C)[C@@H](CC(C)C)C(=O)N(C)[C@@H](CC(C)C)C(=O)N(C)[C@@H](C(C)C)C(=O)N1C | 4.11% | 
14 | COCC(=O)Nc1c(I)c(C(=O)NCC(O)CO)c(I)c(C(=O)N(C)CC(O)CO)c1I (stereo not given) | -3.53% | 
15 | Cc1ccc2nc(NC(=O)CSc3nc4c(c(=O)n3-c3ccccc3)SCC4)sc2c1 | -6.8% | 
16 | CCCNC(=O)[C@H]1O[C@@H]1C(=O)N[C@H](C(=O)N1CCC[C@H]1C(=O)OC)C(C)CC (stereo not given in full) |  | 10 µM (active)
17 | CCCCCCC[N+](CC)(CC)CCCCc1ccc(Cl)cc1 |  | 5.8 µM (active)
18 | CCN(CC)CCOC(=O)C(c1ccccc1)C1CCCCC1 (stereo not given) | 12.1% | 
19 | COC(=O)C1=C(C)NC(c2ncc(F)cc2F)=N[C@H]1c1ccc(F)cc1Cl | -9.49% | 
20 | CCNC(=O)NCc1cccc(Cl)c1 | -4.81% | 
21 | CC[C@H](CC#N)OC(=O)N[C@@H](C)c1cccc(NC(=O)Nc2ccc(-c3cnco3)c(OC)c2)c1 |  | 28.2 µM (active)
22 | CCc1nc(C(N)=O)c(Nc2ccc(N3CCC(N4CCN(C)CC4)CC3)c(OC)c2)nc1NC1CCOCC1 |  | 17.8 µM (active)
23 | C=C1C(=O)O[C@H]2C[C@H](C)C(/C=C/C(C)=O)=CC[C@H]12 |  | 15.8 µM (active)
24 | CN(C)CCCOC1(Cc2ccccc2)CCCCCC1 | 2.61% | 
25 | CN(C)CCN1C(=O)c2cccc3cc(NC(N)=O)cc(c23)C1=O |  | 17.8 µM (active)
26 | COc1ccc2cc1Oc1cc3c(cc1OC)CC[N+](C)(C)[C@H]3Cc1ccc(cc1)Oc1c(OC)c(OC)cc3c1[C@@H](C2)[N+](C)(C)CC3 | 15.7% | 
27 | Cc1ccc2c(n1)Oc1ccc(C(C)C(=O)OCC(=O)N(C)C)cc1C2 (stereo not given) | -7.34% and -9.36% | 
28 | NC(=O)Nc1sc(-c2ccc(F)cc2)cc1C(N)=O | -22.4% | 
29 | CCOc1cc(C(=O)N2CCC(N3CCN(C)CC3)CC2)ccc1Nc1ncc2c(n1)N(C1CCCC1)c1ccccc1C(=O)N2C |  | 28.2 µM (active)
30 | CO[C@H]1O[C@@H]2O[C@@]3(C)CC[C@H]4[C@H](C)CC[C@@H]([C@H]1C)[C@@]24OO3 | 0.283% | 
31 | N[C@@H](Cc1ccc(O)cc1)C(=O)O | 7.19% | 
32 | COC(=O)Nc1nc2ccc(C(=O)C3CC3)cc2[nH]1 |  | 0.731 µM (active)
33 | O=C(O)CCC(=O)c1ccc(-c2ccccc2)cc1 | 23% | 
34 | Cc1cc(C(=O)Nc2cc(Nc3ccc4c(/C=C/c5ccccn5)n[nH]c4c3)ccc2F)n(C)n1 |  | 22.4 µM (active)
35 | Cc1cc(CS(=O)(=O)c2ccccc2)cc(OCc2ccc(CN3CCC[C@@H]3CO)cc2)c1 |  | 28.2 µM (active)
